Source: the supplement of paper PMC13392028
Over roughly 4,100 sequences, “RBNS R-value (6-mer enrichment in protein-bound RNA vs input library)” has its median near 0.99; the highest 2% begin near 1.4. This is one part of a sample in which the highest values are shown more often than they occur.

Test system: PfIESI-1 RRM domain (Plasmodium falciparum ortholog aa 875-1232, GST fusion)
Test: RBNS R-value (6-mer enrichment in protein-bound RNA vs input library) (ratio); higher = stronger binding preference; the methods of the paper give 50 / 100 / 500 nM protein instead
Procedure: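 RNA Bind-n-Seq: recombinant GST-tagged IESI-1 RRM domain was incubated at room temperature with a random 40-nt in vitro transcribed RNA library at 250, 500 or 1000 nM protein. Bound RNA was pulled down on glutathione beads and sequenced. R-value is the enrichment of each 6-mer in the bound RNA relative to the input library. Each 6-mer sits inside the random 40-mer context, not as an isolated oligo. Values are replicate 1 only.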

Sequence	RBNS R-value (protein concentration: 250 nM)	RBNS R-value (protein concentration: 500 nM)	RBNS R-value (protein concentration: 1000 nM)
AAAAAG	1.2	1.37	1.29
AGGAUA	0.981	1.03	1.01
UUUGAU	2.39	2.62	1.95
CUUGAA	1.1	1.09	1.1
GAUAGU	1.01	1.06	1
AUUCCA	1.24	1.23	1.22
UUGAUC	1.32	1.35	1.22
CCCUGA	1.44	1.41	1.35
AUUGAC	1.12	1.14	1.08
AGAGUG	1.09	1.09	1.05
GGCACA	1.05	1.05	1.04
GAUGCG	1.41	1.42	1.31
UAUGAC	0.947	0.945	0.924
CGUGAA	0.992	1.03	1.05
GUUGAU	1.71	1.81	1.51
UUUUGA	1.53	1.59	1.37
GGCACU	1.11	1.03	1.07
UCCUGU	0.873	0.838	0.868
AGCGGC	1.05	1.03	1.01
UCUGCG	0.996	0.968	1
ACUGAG	1.08	1.13	1.11
CCUCGA	1.12	1.08	1.11
GUGCGC	0.961	0.907	0.975
GAUGCU	1.34	1.37	1.24

Sequence	RBNS R-value (protein concentration: 250 nM)	RBNS R-value (protein concentration: 500 nM)	RBNS R-value (protein concentration: 1000 nM)
GAUUAG	1.3	1.4	1.25
AGUGAA	0.981	1.04	1.05
UGGCUU	1.01	0.984	0.967
UCCUUU	0.883	0.825	0.875
ACCUAU	0.891	0.846	0.828
UUAUCG	0.802	0.76	0.799
UGCCCG	1.32	1.16	1.2
CAUUGC	0.987	0.973	0.976
AUGUGA	1.15	1.26	1.14
AGUAGG	0.965	0.969	1.02
CGAUUG	1.28	1.27	1.2
GAUUUU	1.78	1.92	1.53
CGUGAU	1.56	1.62	1.39
AGCAGG	1.02	1.05	1.12
GCCAUA	0.918	0.859	0.881
AGAUAU	0.955	1.04	0.969
GAGAAG	1.33	1.36	1.29
UUGAGA	1.19	1.22	1.18
GCCCUG	1.19	1.1	1.14
GAAUGC	1.08	1.07	1.08
GUGAAA	1.01	1.12	1.09
AAUGUU	0.827	0.922	0.9
AUUGAU	2.21	2.4	1.85
GGUGAC	0.986	0.987	1.01

Sequence	RBNS R-value (protein concentration: 250 nM)	RBNS R-value (protein concentration: 500 nM)	RBNS R-value (protein concentration: 1000 nM)
CUGAAU	1.01	1.05	1.01
CAGUCU	0.933	0.914	0.963
GGCUAG	1.05	1.01	1.03
AAUGAC	1.08	1.1	1.09
CUCUAC	0.858	0.793	0.813
UGUGAC	0.993	0.99	0.972
CUUGAC	1.28	1.19	1.22
UGAGUG	1.07	1.11	1.06
CACCUC	1.07	1	1.05
ACGGGA	1.1	1.06	1.1
GGGAAC	1.14	1.14	1.17
CGAUGG	1.24	1.23	1.17
GGCUGG	1.06	1	1.08
GAUAGC	1.44	1.48	1.3
CCAUCU	0.967	0.915	0.956
CGAUGA	1.66	1.7	1.44
AACCCG	1.38	1.25	1.29
CUGAUU	2.52	2.66	1.97
CCUCCG	1.07	1.01	1.07
ACCGAG	1.34	1.24	1.25
GCGAUC	0.968	0.948	1.02
GAAGAC	1.14	1.17	1.15
UGAUAC	1.59	1.68	1.47
CCGCCA	1.08	0.99	1.06

Sequence	RBNS R-value (protein concentration: 250 nM)	RBNS R-value (protein concentration: 500 nM)	RBNS R-value (protein concentration: 1000 nM)
GCGGUA	0.985	0.954	1
AAGCGC	1.03	1.06	1.04
UGAUGA	3.34	3.56	2.48
AGUGAC	1.02	1.05	1.03
CGAGAA	1.52	1.53	1.43
AAUUUG	1.08	1.18	1.11
GAGAAA	1.41	1.55	1.45
UGACAU	1.14	1.14	1.12
CAUAAU	0.76	0.795	0.73
CCAUGG	1.07	1.01	1.07
CGCCCG	1.43	1.22	1.33
UGGACA	0.973	0.993	0.99
UUGACG	1.14	1.1	1.07
CCCUCG	1.05	0.973	1.06
UGACAA	1.07	1.14	1.08
UGAUAA	1.67	1.89	1.54
AGAGAG	1.19	1.25	1.24
AUAAUG	0.87	0.985	0.875
UAAUGA	1.05	1.2	1.03
UACCCG	1.3	1.16	1.2
UCUAGU	0.878	0.906	0.899
GCUUGA	1.36	1.4	1.28
UAACGC	0.896	0.876	0.884
UCGGCU	0.925	0.885	0.937

Sequence	RBNS R-value (protein concentration: 250 nM)	RBNS R-value (protein concentration: 500 nM)	RBNS R-value (protein concentration: 1000 nM)
UAUGAG	0.911	0.958	0.958
AGAUUC	1.19	1.22	1.17
CAAUGG	1.03	1.03	1.06
UGGAUU	0.95	0.939	0.974
GAUUCG	1.43	1.44	1.31
CGAUUA	1.05	1.11	1.04
GUAAUU	0.943	0.984	0.95
CUUUGG	0.959	0.914	0.962
UAUUGA	1.07	1.14	0.985
AAUGAG	1.02	1.1	1.07
CGAUGC	1.26	1.22	1.18
AGAAAU	1.09	1.29	1.16
CAUGCC	1.04	0.974	1.05
CAUUUU	0.932	0.925	0.962
GAUUCU	1.53	1.6	1.33
CUGGGC	1.06	0.987	1.04
CGAGGC	1.15	1.08	1.17
GAUGUG	1.53	1.65	1.36
GUCUUC	0.908	0.868	0.954
CCAUGU	0.923	0.903	0.916
AAUUCG	0.99	1.06	1.02
CUCGUG	0.979	0.913	0.998
GAUUCA	1.44	1.56	1.35
CAUUCG	1.02	0.992	1.04

Sequence	RBNS R-value (protein concentration: 250 nM)	RBNS R-value (protein concentration: 500 nM)	RBNS R-value (protein concentration: 1000 nM)
GGUCGG	0.934	0.838	0.968
AGAGAA	1.34	1.48	1.37
UACCGC	0.938	0.867	0.916
AUUCCG	1.2	1.14	1.16
GCAUGG	0.998	0.987	1.04
GGCACC	1.38	1.2	1.29
CCAUGA	1.4	1.43	1.27
UGCGAC	1.06	1	1
GAGAAU	1.43	1.5	1.37
GAUUUG	1.88	1.94	1.51
CAUGCA	0.934	0.914	0.92
CACGUU	0.886	0.866	0.874
GUCUUA	0.784	0.786	0.826
UUGAUG	2.95	3.14	2.32
UUGAGU	1	1.04	1.02
UCUGAC	1.02	0.998	1.05
AUAUAC	0.837	0.813	0.766
UACCUA	0.87	0.814	0.831
GAAUUU	1.14	1.19	1.13
CAUGAU	2.24	2.42	1.85
CAACUU	0.893	0.889	0.886
UACACG	0.894	0.857	0.867
AAUUAA	0.748	0.862	0.797
GCCCCU	1.04	0.964	1.02

Sequence	RBNS R-value (protein concentration: 250 nM)	RBNS R-value (protein concentration: 500 nM)	RBNS R-value (protein concentration: 1000 nM)
GAUGUC	1.37	1.39	1.29
GAUGAG	1.61	1.68	1.43
GACACG	1.13	1.1	1.12
CUUUAU	0.759	0.733	0.732
GAUUUA	1.33	1.46	1.22
CCCGGU	1.22	1.12	1.21
CAUCAU	0.806	0.8	0.838
CAUAUA	0.762	0.733	0.715
ACCGAA	1.07	1.11	1.09
CCUGAC	1.14	1.07	1.12
GAAAAU	1.12	1.29	1.19
CGGGGA	1.15	1.1	1.16
UGACCG	1.04	1.02	1.07
AAAAAU	1.07	1.29	1.16
CGUGAC	1	0.946	1
GACACU	1.2	1.19	1.14
AAUGAU	2.28	2.5	1.88
UCCGAA	1.1	1.1	1.13
AGAUAA	0.975	1.11	1.02
UAAAAA	0.951	1.17	1.05
GAGAAC	1.24	1.31	1.27
AUCCUA	0.949	0.898	0.9
CCUGAG	1.47	1.26	1.34
UUGUCA	0.891	0.887	0.9

Sequence	RBNS R-value (protein concentration: 250 nM)	RBNS R-value (protein concentration: 500 nM)	RBNS R-value (protein concentration: 1000 nM)
AUGAUA	1.84	2.08	1.63
CCAACU	0.966	0.921	0.933
AGAGAC	1.18	1.21	1.17
CCUUUA	0.814	0.763	0.779
AUACUA	0.816	0.825	0.779
AACCCC	1.11	1.05	1.08
GUGAUC	1.06	1.1	1.06
CCCAGA	1.39	1.32	1.3
UUUGAA	0.988	1.05	1.05
CAUGAG	1.06	1.07	1.07
GUUGAG	0.972	0.963	1
UAUUAC	0.773	0.754	0.724
AACACA	0.942	1.02	0.978
ACGAUC	0.952	0.918	0.959
GCCUGC	1.12	1	1.06
CAUCAC	0.917	0.894	0.935
GACACC	1.56	1.32	1.35
UAGAAU	1.06	1.14	1.06
GAAAAA	1.29	1.48	1.37
CAUUAC	0.794	0.766	0.761
